Measured values from PubChem BioAssay (Tox21).
Several values for one entry are separate records, joined by “and”; a condition that tells them apart may be missing. Identical values can stand only once. Results filed as inconclusive are left out. A call without a number means that no potency is given here. Activity calls are given as the source filed them. Unless noted, the call rests on the fitted dose curve; in most records, active means well fitted curve in the direction sought with a large enough effect in the repeat runs; inconclusive means weak or mixed curves; inactive means no such curve, though single readings can be large; an effect the other way counts as inactive or inconclusive.

What was measured:
[1] = qHTS assay to identify small molecule antagonists of the estrogen receptor alpha (ER-alpha) signaling pathway using the BG1 cell line in the presence of 0.1 nM 17-beta-estradiol - cell viability counter screen (AID 1259241); further: nearly all actives have a fitted effect of over 40% in size
Outline: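 The cell line endogenously expresses full-length ER-alpha and carries four EREs driving luciferase. Cells are cultured 5 days hormone-free, treated 22 hr with compounds and 0.1 nM estradiol, then viability is read by fluorescence.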

[2] = qHTS assay to identify small molecule antagonists of the androgen receptor (AR) signaling pathway using the MDA cell line in the presence of 0.5 nM R1881 - cell viability counter screen (AID 1259242); further: nearly all actives have a fitted effect of over 45% in size
Outline: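 Live-cell protease fluorescence, CellTiter-Fluor, 30 min at 37C. Cells: MDA-kb2, 3,000/well, preincubated 5 hr. Compounds plus 0.5 nM R1881 final, 16 hr, 37C, 0% CO2.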

[3] = biological target: Estrogen receptor (Homo sapiens) (UniProt P03372); experiment: qHTS assay to identify small molecule antagonists of the estrogen receptor alpha (ER-alpha) signaling pathway using the BG1 cell line in the presence of 0.1 nM 17-beta-estradiol (AID 1259244); further: nearly all actives have a fitted effect of over 50% in size
Outline: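 Luminescence after ONE-Glo (30 min, room temperature) measured ERE-luciferase activity in VM7Luc4E2 cells treated 22 h with compound and 0.1 nM final 17beta-estradiol as stimulator.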

[4] = qHTS assay to identify small molecule phospholipidosis (PLD) inducers (AID 1259344; active means well fitted curve in the direction sought with a large enough effect; an effect the other way counts as inactive or inconclusive)
Outline: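 Image-based: LipidTOX Red pit count/intensity per well and per cell; HepG2, 24 h compound at 37 C, PFA fixation, Hoechst counterstain.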

[5] = qHTS assay to identify small molecule HDAC inhibitors (AID 1259364);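 further: wild-type HCT-116 cells with endogenous class I/II HDAC activity; top concentration of the series differs between compounds; nearly all actives have a fitted effect of over 45% in size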
Outline: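 HCT-116 (wild type), 1,500 cells/well, overnight; compound 2 hr 37C 5% CO2; HDAC-Glo I/II reagent 30 min RT; luminescence readout.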

[6] = qHTS assay to identify small molecule HDAC inhibitors - cell viability counter screen (AID 1259365); further: series mostly up to about 92 µM; nearly all actives have a fitted effect of over 50% in size
Outline: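 Viability readout: CellTiter-Glo luminescence. Wild-type HCT-116 cells, 2hr compound treatment following overnight attachment at 37 C.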

[7] = qHTS assay to identify small molecule agonists of the sonic hedgehog signaling (Shh) pathway - cell viability counter screen (AID 1259366); further: nearly all actives have a fitted effect of over 50% in size; further: potency means the concentration at half of the fitted maximal effect
Outline: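 Viability measured fluorometrically (CellTiter-Fluor, 1hr, 37C) in 3T3 Gli1-Luc reporter cells after 23hr compound exposure within a 24hr incubation at 37C/5% CO2.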

[8] = qHTS assay to identify small molecule antagonists of the sonic hedgehog signaling (Shh) pathway - cell viability counter screen (AID 1259367); further: nearly all actives have a fitted effect of over 55% in size; further: potency means the concentration at half of the fitted maximal effect
Outline: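 Tox21 library chemicals were tested on a Gli1-Luc NIH/3T3 clone (2,000 cells/well) stimulated by conditioned medium; viability was quantified as fluorescence from CellTiter-Fluor reagent added at 23 hr.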

[9] = qHTS assay to identify small molecule agonists of the sonic hedgehog signaling (Shh) pathway (AID 1259368; calls by dose curve;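 further: NIH/3T3-derived 3T3Gli1-Luc cells carrying a stable Gli1-driven firefly luciferase reporter; series mostly up to about 92 µM; nearly all actives have a fitted effect of over 15% in size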)
Outline: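 Read-out: firefly luciferase luminescence from a Gli1 response element reporter stably integrated in NIH/3T3-derived 3T3Gli1-Luc cells, measured 30 min at room temperature after reagent addition. Compound exposure lasted 24 hr at 37 C, 5% CO2.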

Sequence of Estrogen receptor (Homo sapiens) (P03372 whole entry, looked up): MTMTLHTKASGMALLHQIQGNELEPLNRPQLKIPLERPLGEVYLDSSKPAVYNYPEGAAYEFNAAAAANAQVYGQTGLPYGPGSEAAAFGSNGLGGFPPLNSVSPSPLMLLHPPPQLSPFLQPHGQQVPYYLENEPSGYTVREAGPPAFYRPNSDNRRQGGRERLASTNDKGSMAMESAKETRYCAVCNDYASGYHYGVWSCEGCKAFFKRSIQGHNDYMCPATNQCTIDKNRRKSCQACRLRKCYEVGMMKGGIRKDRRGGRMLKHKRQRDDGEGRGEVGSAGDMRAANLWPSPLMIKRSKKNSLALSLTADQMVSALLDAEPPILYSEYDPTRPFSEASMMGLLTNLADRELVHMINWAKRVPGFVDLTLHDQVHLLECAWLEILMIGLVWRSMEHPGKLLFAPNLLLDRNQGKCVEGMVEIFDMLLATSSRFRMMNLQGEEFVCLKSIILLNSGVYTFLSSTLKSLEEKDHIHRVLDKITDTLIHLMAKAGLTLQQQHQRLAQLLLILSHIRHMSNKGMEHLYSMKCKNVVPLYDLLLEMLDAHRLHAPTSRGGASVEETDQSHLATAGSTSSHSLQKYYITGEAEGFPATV

CCOc1ccc2c(c1)C(C)=CC(C)(C)N2
Potency [1]: inactive | Potency [2]: inactive | Potency [3]: inactive | Potency [4]: inactive | Potency [5]: inactive | Potency [6]: inactive | Potency [7]: inactive | Potency [8]: inactive | Potency [9]: inactive

CCCCC(CC)COC(=O)CC(C(=O)OCC(CC)CCCC)S(=O)(=O)O (configuration not stated)
Potency [1]: inactive | Potency [2]: inactive | Potency [3]: inactive | Potency [4]: inactive | Potency [5]: inactive | Potency [6]: inactive | Potency [8]: inactive | Potency [9]: inactive

c1ccc2c(c1)CCCC2C1=NCCN1 (configuration not stated)
Potency [1]: inactive | Potency [2]: inactive | Potency [3]: inactive | Potency [4]: inactive | Potency [5]: inactive | Potency [6]: inactive | Potency [7]: inactive | Potency [8]: inactive | Potency [9]: inactive

CCn1cc(C(=O)O)c(=O)c2cc(F)c(N3CCNC(C)C3)c(F)c21 (configuration not stated)
Potency [1]: inactive | Potency [2]: inactive | Potency [3]: inactive | Potency [4]: inactive | Potency [5]: inactive | Potency [6]: inactive | Potency [7]: inactive | Potency [8]: inactive | Potency [9]: inactive

CCCOC(=O)c1cc(O)c(O)c(O)c1
Potency [1]: inactive | Potency [2]: inactive | Potency [3]: inactive | Potency [4]: inactive | Potency [5]: inactive | Potency [6]: inactive | Potency [7]: 43.1 µM (active) | Potency [8]: inactive | Potency [9]: inactive

C=CC(=O)OCCCCCCOC(=O)C=C
Potency [1]: inactive | Potency [2]: inactive | Potency [3]: inactive | Potency [5]: inactive | Potency [6]: inactive | Potency [7]: 31 µM (active) and 61.1 µM (active) | Potency [8]: 54.5 µM (active) | Potency [9]: inactive

OCCN1CCNCC1
Potency [1]: inactive | Potency [2]: inactive | Potency [3]: inactive | Potency [5]: inactive | Potency [6]: inactive | Potency [7]: inactive | Potency [8]: inactive | Potency [9]: inactive

CC(C)CCOC(=O)c1ccc(N(C)C)cc1
Potency [1]: inactive | Potency [2]: inactive | Potency [3]: inactive | Potency [4]: inactive | Potency [6]: inactive | Potency [7]: inactive | Potency [8]: inactive | Potency [9]: inactive

CC(=O)CC(=O)Nc1ccc2[nH]c(=O)[nH]c2c1
Potency [1]: inactive | Potency [2]: inactive | Potency [3]: inactive | Potency [5]: inactive | Potency [6]: inactive | Potency [7]: inactive | Potency [8]: inactive | Potency [9]: inactive

COC(=O)/C=C/c1ccccc1
Potency [1]: inactive | Potency [2]: inactive | Potency [3]: inactive | Potency [5]: inactive | Potency [6]: inactive | Potency [7]: inactive | Potency [8]: inactive | Potency [9]: inactive

C=C(C)C(=O)O
Potency [1]: inactive | Potency [2]: inactive | Potency [3]: inactive | Potency [5]: inactive | Potency [6]: inactive | Potency [7]: inactive | Potency [8]: inactive | Potency [9]: inactive
